Data as given in the supplement of paper PMC6555819.

How the values were obtained:
Assay in all cases: PBM binding z-score (relative to random genomic background probes); higher = stronger binding; sequences stand for … in GC…GCGATTGACAGCGTAGAATGAAGG
[1] = system: FXR:RXRa (NR concentration 270 nM, RXRa partner concentration 90 nM)
Procedure, shortened: (§1)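 Ligand-free nuclear receptor dimers were bound for 1 h to custom Agilent 4×180K protein-binding microarrays. Detection used antibodies against each partner (one per run). Binding z-scores rest on regression-normalized fluorescence, with random background probes as the reference.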

[2] = system: LXRa:RXRa (NR concentration 270 nM, RXRa partner concentration 90 nM)
Procedure, shortened: as §1

[3] = system: LXRa homodimer (NR concentration 270 nM)
Procedure, shortened: as §1

[4] = system: LXRb:RXRa (NR concentration 270 nM, RXRa partner concentration 90 nM)
Procedure, shortened: as §1

[5] = system: LXRb homodimer (NR concentration 270 nM)
Procedure, shortened: as §1

[6] = system: PPARa:RXRa (NR concentration 270 nM, RXRa partner concentration 90 nM)
Procedure, shortened: as §1

[7] = system: PPARg:RXRa (NR concentration 180 nM, RXRa partner concentration 90 nM)
Procedure, shortened: as §1

[8] = system: PPARg:RXRa 270nM:90nM, anti-RXR (NR concentration 270 nM, RXRa partner concentration 90 nM)
Procedure, shortened: as §1

[9] = system: PPARg:RXRa 30nM:10nM, anti-RXR (NR concentration 30 nM, RXRa partner concentration 10 nM)
Procedure, shortened: as §1

[10] = system: PPARg:RXRa 90nM:30nM, anti-RXR (NR concentration 90 nM, RXRa partner concentration 30 nM)
Procedure, shortened: as §1

[11] = system: PPARg:RXRa DBDmut IVT, anti-RXR (DBD mutation: RXRa K156A/R161A, NR concentration 270 nM, RXRa partner concentration 90 nM)
Procedure, shortened: as §1

[12] = system: PPARg:RXRa IVT, anti-PPARg (NR concentration 270 nM, RXRa partner concentration 90 nM)
Procedure, shortened: as §1

[13] = system: PPARg DBDmut:RXRa IVT, anti-PPARg (DBD mutation: PPARg1 K132A/R137A, NR concentration 270 nM, RXRa partner concentration 90 nM)
Procedure, shortened: as §1

[14] = system: PPARg DBDmut IVT, anti-PPARg (DBD mutation: PPARg1 K132A/R137A, NR concentration 270 nM)
Procedure, shortened: as §1

[15] = system: PPARg homodimer (NR concentration 180 nM)
Procedure, shortened: as §1

[16] = system: PXR:RXRa (NR concentration 270 nM, RXRa partner concentration 90 nM)
Procedure, shortened: as §1

[17] = system: PXR homodimer (NR concentration 270 nM)
Procedure, shortened: as §1

[18] = system: RARa:RXR (NR concentration 270 nM, RXRa partner concentration 90 nM)
Procedure, shortened: as §1

[19] = system: RARa homodimer (NR concentration 270 nM)
Procedure, shortened: as §1

[20] = system: RARb:RXRa (NR concentration 270 nM, RXRa partner concentration 90 nM)
Procedure, shortened: as §1

Row | Sequence | PBM binding z-score [1] | PBM binding z-score [2] | PBM binding z-score [3] | PBM binding z-score [4] | PBM binding z-score [5] | PBM binding z-score [6] | PBM binding z-score [7] | PBM binding z-score [8] | PBM binding z-score [9] | PBM binding z-score [10] | PBM binding z-score [11] | PBM binding z-score [12] | PBM binding z-score [13] | PBM binding z-score [14] | PBM binding z-score [15] | PBM binding z-score [16] | PBM binding z-score [17] | PBM binding z-score [18] | PBM binding z-score [19] | PBM binding z-score [20]
1 | CCTACTGGGCCTCGAAAGGTCATTGATTCAGTGA | 3.05 | 3.94 | 4.13 | 3.74 | 0.187 | 4.05 | 1.44 | 2.98 | 0.556 | 1.97 | 2.57 | 3.15 | -1.13 | -0.00532 | 2.06 | 4.88 | 1.11 | 4.9 | 0.198 | 3.66
2 | CCTAGCAGGCCAATCTGGGTCACCCAAGGCTTGA | 0.68 | 1.16 | -0.385 | 0.427 | -0.863 | 3.04 | 2.45 | 2.51 | -0.13 | 1.89 | 3.64 | 4.92 | -0.253 | -1.35 | 0.456 | 1.03 | -0.451 | 1.59 | -0.135 | 1.62
3 | TCTGCTAGGTCGGTTGGTCAGCTAACGAGCTGCC | -1.29 | -0.709 | -0.834 | -0.284 | 0.368 | 0.029 | -1.04 | 0.448 | 0.962 | 0.78 | 0.68 | 0.822 | -0.109 | -0.00426 | -1.51 | -0.617 | -0.886 | -0.528 | -1.53 | 0.845
4 | CCGACTGGGGCAGAAAGGTTTCCATACCATCCGG | -0.743 | -0.804 | -0.629 | -1.01 | -1.31 | -0.642 | 0.629 | 0.229 | -0.72 | -0.258 | 1.64 | 0.908 | -1.84 | -1.79 | -0.677 | -0.755 | -0.948 | -0.82 | -1.09 | 0.352
5 | TATCCAGGGTCAAAGGCCAGAGTACGAATGTCGA | 7.03 | 5.91 | 2.02 | 5.03 | 2.02 | 6.22 | 7.96 | 7.53 | 5.26 | 6.94 | 2.23 | 4.91 | 0.174 | 1.96 | 2.06 | 4.77 | 0.563 | 6.33 | 1.05 | 4.55
6 | CAAACTAGGTCTAGGTCAAAGTCGGTTTGTGCCA | 1.86 | 2.04 | 1.3 | 1.73 | 0.0723 | 3.34 | 2.95 | 3.82 | 1.2 | 3.03 | 4.21 | 4.82 | 0.191 | 0.991 | 1.41 | 1.7 | 0.0565 | 2.06 | -0.42 | 2.67
7 | TCGCGGAGGACACGAAGGTCAGAGCTTTCCAGAG | 0.923 | 0.953 | 0.0426 | 0.704 | -1.29 | 1.84 | 0.306 | 1.15 | 0.607 | 0.901 | 0.6 | 0.577 | -0.818 | -2.01 | 1.37 | 1.83 | 0.425 | 1.74 | 0.1 | 3.26
8 | TTATCAAGGTGAGCTGAGGTCGTTGATCCAACTC | 1.87 | 1.22 | -0.0853 | 0.999 | -0.746 | 1.87 | 0.583 | 1.19 | 0.537 | 0.566 | 1.53 | 2.79 | 0.246 | -0.126 | 0.465 | 4.8 | 0.706 | 1.99 | -0.272 | 1.85
9 | TGAATGAGGTTATAAGATCAGCGAACGTTGCAAA | 1.21 | 1.34 | -0.415 | 0.765 | -0.436 | 2.88 | 1.18 | 1.89 | 0.811 | 1.34 | 1.18 | 2 | 0.4 | -0.321 | -0.104 | 0.634 | -0.373 | 1.33 | -0.341 | 1.06
10 | TCTTGGAGGACACGAAGGTCAGAGCTTTCCAGAG | 1.51 | 1.47 | 0.0796 | 1.27 | -0.69 | 2.1 | 0.905 | 2.2 | 2.51 | 2.31 | 2.12 | 2.46 | -0.251 | -0.635 | 0.788 | 1.93 | 0.605 | 1.86 | -0.208 | 3.36
11 | ATCGAAGGGTCGAGGTGAGTATAGAGAAAGGGAA | 1.41 | 1.24 | 0.0219 | 1.19 | 0.389 | 2.62 | 1.49 | 1.28 | 0.548 | 0.905 | -0.0932 | 1.19 | 0.848 | 0.0579 | 1.27 | 1.26 | 0.308 | 1.74 | 1.01 | 2.51
12 | GATACAGGGTCAGCTAGAGGCCAGTGTATGGAAA | 4.14 | 2.46 | -0.408 | 2.42 | -0.768 | 4.11 | 3.25 | 3 | 1.16 | 1.86 | 0.823 | 2.25 | 0.256 | -0.378 | 3.5 | 3.29 | 0.17 | 4.54 | -0.191 | 4.15
13 | ACTAGTTGGTCCGCTGAGGTCACACACAATTCGG | 2.59 | 2.61 | 1.91 | 3.24 | 0.456 | 3.57 | 1.38 | 1.99 | 0.517 | 1.36 | 0.592 | 1.67 | 0.377 | -0.126 | 2.76 | 4.69 | 2.24 | 4.51 | 0.677 | 2.97
14 | ATCTCTAGGTAAAGTTCACTGAAAGATCGATAGA | 2.15 | 3.16 | 3.22 | 2.37 | 1.29 | 3.64 | 5.42 | 5.61 | 4.25 | 5.65 | 2.42 | 3.28 | 2.5 | 1.51 | 2.51 | 3.54 | 2.92 | 2.82 | 1.43 | 3.51
